Inconclusive results are not listed. Calls of active or inactive are those of the source. Rule for the calls, unless noted: active = hit-call score of the fitted dose curve at least 0.9, where 1 is the maximum; inconclusive = response in the unintended direction; inactive = score below 0.9.
test system: not listed separately; assay: TOX21_PR_LUC_Followup_Antagonist_viability: Viability Assessment in the Tox21 HEK293 Progesterone Receptor (PR) Antagonism Luciferase Follow-Up Assay (AID 2283940)
In short: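 Cellular ATP, measured with luciferase-coupled CellTiter-Glo, served as the viability endpoint after HEK293-PR-A-luc cells were exposed to test compounds for 16 h at 37C.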

Row | SMILES | outcome
1 | C#C[C@]1(O)CC[C@H]2[C@@H]3CCC4=Cc5oncc5C[C@]4(C)[C@H]3CC[C@@]21C | inactive
2 | CCCc1c(OCCCOc2ccc(OCC(=O)O)cc2)ccc(C(C)=O)c1O | inactive
3 | COC(=O)C1=C(C)NC(C)=C(C(=O)OCCN(C)Cc2ccccc2)C1c1cccc([N+](=O)[O-])c1 (stereo not drawn) | inactive
4 | C[C@]12CC[C@H]3[C@@H](CCC4=CC(=O)CC[C@@]43C)[C@@H]1CC[C@@H]2C(=O)CO | inactive
5 | C[C@H]1C[C@H]2[C@@H]3CCC4=CC(=O)C=C[C@]4(C)[C@@]3(F)[C@@H](O)C[C@]2(C)[C@@]1(O)C(=O)COP(=O)(O)O | inactive
6 | O=c1cc(-c2ccccc2)oc2cc(O)cc(O)c12 | inactive

test system: not listed separately; assay: TOX21_PR_LUC_Followup_Agonist_viability: Viability Assessment in the Tox21 HEK293 Progesterone Receptor (PR) Agonism Luciferase Follow-Up Assay (AID 2283941);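 note: loss of signal means cytotoxicity so actives lower viability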
In short: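 Luminescent ATP quantitation (CellTiter-Glo) serves as the read-out; a drop flags cytotoxic compounds. Cells are HEK293-PR-A-luc grown in 10% charcoal-stripped FBS, plated 3,000/well, and exposed to compound for 16 h.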

Row | SMILES | outcome
7 | C#C[C@]1(O)CC[C@H]2[C@@H]3CCC4=Cc5oncc5C[C@]4(C)[C@H]3CC[C@@]21C | inactive
8 | O=C(Oc1ccccc1)c1ccc(O)cc1 | inactive
9 | CCCc1c(OCCCOc2ccc(OCC(=O)O)cc2)ccc(C(C)=O)c1O | inactive
10 | COC(=O)C1=C(C)NC(C)=C(C(=O)OCCN(C)Cc2ccccc2)C1c1cccc([N+](=O)[O-])c1 (stereo not drawn) | inactive
11 | CC(=O)[C@H]1CC[C@H]2[C@@H]3CC=C4C[C@@H](O)CC[C@]4(C)[C@H]3CC[C@]12C | inactive
12 | C[C@]12CC[C@H]3[C@@H](CCC4=CC(=O)CC[C@@]43C)[C@@H]1CC[C@@H]2C(=O)CO | inactive
13 | C[C@H]1C[C@H]2[C@@H]3CCC4=CC(=O)C=C[C@]4(C)[C@@]3(F)[C@@H](O)C[C@]2(C)[C@@]1(O)C(=O)COP(=O)(O)O | inactive
14 | O=c1cc(-c2ccccc2)oc2cc(O)cc(O)c12 | inactive

target: THRA (gene 7067) (UniProt P10827); assay: TOX21_TRA_COA_Agonist_Followup_ratio: Tox21 Thyroid Hormone Receptor alpha Agonism through Coactivator Recruitment Follow-Up Assay, Ratio (AID 2283948; active = hit-call score of the fitted dose curve at least 0.9, where 1 is the maximum; inactive = score below 0.9)
Sequence (P10827 whole entry, looked up, the tested form may be a part): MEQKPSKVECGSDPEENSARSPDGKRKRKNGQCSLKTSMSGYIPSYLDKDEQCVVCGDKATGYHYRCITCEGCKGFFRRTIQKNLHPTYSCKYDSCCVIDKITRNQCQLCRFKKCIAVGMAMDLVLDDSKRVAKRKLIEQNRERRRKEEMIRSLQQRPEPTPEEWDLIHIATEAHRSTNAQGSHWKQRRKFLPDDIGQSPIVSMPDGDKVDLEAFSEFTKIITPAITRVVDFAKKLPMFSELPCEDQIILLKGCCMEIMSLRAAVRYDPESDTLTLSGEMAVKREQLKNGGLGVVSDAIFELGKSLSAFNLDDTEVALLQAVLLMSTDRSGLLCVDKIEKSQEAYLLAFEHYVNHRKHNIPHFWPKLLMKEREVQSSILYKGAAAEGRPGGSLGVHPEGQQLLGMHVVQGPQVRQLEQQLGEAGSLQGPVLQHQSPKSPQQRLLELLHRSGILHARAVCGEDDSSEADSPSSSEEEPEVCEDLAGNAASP
In short: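 Cell-free TR-FRET coactivator recruitment: GST-tagged TRα LBD (2.5 nM) with 0.10% BSA was incubated with compound, then fluorescein-SRC-2 peptide (200 nM) and Tb-anti-GST antibody (2 nM) added. 520:495 nm ratio normalized to DMSO (0%) and T3 (100%).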

Row | SMILES | outcome
15 | Cc1cccc(C)c1[N+](=O)[O-] | inactive
16 | CC(CCO)CCCC(C)(C)O (stereo not drawn) | inactive
17 | Nc1ccc(S(N)(=O)=O)cc1 | inactive
18 | CC(=O)OCCC(C)CC(C)(C)C (stereo not drawn) | inactive

Source: PubChem BioAssay (EPA / NIEHS)
